# The whole screen tested about 23,000 compounds, of which about 30 (0.1%) showed an effect of 50% or more. The full list was thinned out, with strong results kept by preference. Potency and affinity values are given separately.
# Test system: Pseudomonas aeruginosa
# Conditions: Concentration 300 ug.mL-1; ASSAY_TEST Inhibition of Bacterial Growth; detection method Absorption (OD600); MEDIA CAMHB; plate type 384well; NBS; CORNING #3640; time 18 hr
row,Structure (SMILES),Inhibition
1,COC(=O)c1ccc(=O)n(CC(=O)NCCC(C)C)c1,4.64%
2,O=C(NCCOc1ncccc1Cl)c1cscn1,13.9%
3,COc1ccc(CN2C[C@H](O)[C@@H](N(C)C)C2)c(C)c1C,27.33%
4,Cc1cc(C(=O)N2C[C@H](C3CC3)[C@@H](N)C2)ccc1O,1.32%
5,CC1CCN(CCNC(=O)c2cnccn2)CC1,-12.84%
6,CNCCN1CCOC(C)(C)C1,9.7%
7,NS(=O)(=O)c1ccc(NC(=O)Cn2ccnc2)cc1,5.95%
8,Cc1cc(C(=O)O)cc(N2C[C@H](C3CC3)[C@@H](N)C2)n1,-2.3%
9,CC(SCCN1CCOCC1)C(=O)N(C)C(C)C (stereo unspecified),5.48%
10,N#Cc1ccc(Br)o1,8.03%
11,Cc1cccc(C)c1-n1nnnc1SCC(N)=O,21.56%
12,CNC(=O)C1CCN(CCCOc2ccccc2)CC1,24.15%
13,CCCNC(=O)CCNC(=O)NCC,0.02%
14,CCc1ccc(C(=O)NC2CNC[C@@H]2OC)o1 (stereo partly specified),36.32%
15,NCC1(CCO)CCOC1 (stereo unspecified),6.83%
16,COc1cccc(-c2ccc(CNS(N)(=O)=O)cc2)c1,23.3%
17,O=C(NCC1CCNCC1)c1ccncc1,12.69%
18,CCN(CCn1cccn1)C(=O)CNC(=O)N(C)C,-8.78%
19,CCN(c1ccccc1)S(N)(=O)=O,5.95%
20,COc1c(C)cnc(CNC(=O)CSC)c1C,1.37%
21,CN1CCC(NC(=O)CSCc2cccs2)CC1,12.03%
22,CNC(=O)NC1CN(C(=O)OC(C)(C)C)C1,-6.26%
23,CN(C)CCCOc1cccc(CN2CC(O)C2)c1,2%
24,OC1(CNCc2ccccn2)CCc2ccccc21 (stereo unspecified),24.9%
25,Cc1c(Cl)cccc1C(=O)NC(C)c1nnnn1C (stereo unspecified),8.95%
26,Cc1cc(N(C)C)n2nccc2n1,-18.53%

row,Structure (SMILES),Inhibition
1,CCN(CC)C(=O)COc1ccc(C(C)=O)c(F)c1,4.67%
2,COc1cn(C)c(C(=O)NCc2ccco2)cc1=O,21.6%
3,CC(=O)c1ccc(CNc2nccnc2C#N)nc1C,14.58%
4,Cc1nc(C2CCN(C(=O)c3cn[nH]c3)CC2)no1,-1.22%
5,NC1CCC(NC(=O)c2ccnc(C3CC3)n2)CC1 (stereo unspecified),4.44%
6,CN1CCC(CCNS(C)(=O)=O)CC1,-4.45%
7,CCCc1noc(C(C)Nc2cccc(C(N)=O)c2)n1 (stereo unspecified),24.66%
8,O=S1(=O)CCC(NCc2csc(-c3ccccn3)n2)C1 (stereo unspecified),17.32%
9,CCC1CN(Cc2ccnc(N)c2)CCO1 (stereo unspecified),4.62%
10,COCCNC(=O)CNC(=O)c1cc(C)cc(C)c1Br,7.79%
11,CNCCCNC(=O)CCc1ccsc1,-24.67%
12,CCC(C)NC(=O)NCc1ccc(-n2ccnc2)nc1 (stereo unspecified),14.1%
13,CN1CCN(C(=O)C2COc3ccccc3O2)CC1=O (stereo unspecified),3.72%
14,Cc1ccccc1CNc1nnc(CO)s1,26.98%
15,CC1(CO)COCCN1Cc1ccccc1 (stereo unspecified),11.96%
16,Cc1cccc(C(=O)Nc2nnn(C)n2)c1,2.82%
17,Cc1n[nH]c(C)c1S(=O)(=O)N1CCN(C)CC1,33.93%
18,CCNC(=O)Nc1c[nH]nc1C1CCCNC1 (stereo unspecified),15.62%
19,NS(=O)(=O)NCC1CCCN(CCC2CCCC2)C1 (stereo unspecified),13.03%
20,Cc1nc(CN2CCC(O)(CN3CCCC3)CC2)c[nH]1,20.39%
21,O=C(C1CCCO1)N1CCN(c2cc(Br)ccn2)CC1 (stereo unspecified),3.3%
22,c1ccc(-c2nc3c([nH]2)CCNC3)cc1,7.84%
23,CNC(=O)CN1CCCC(CO)(CC=C(C)C)C1 (stereo unspecified),20.92%
24,N#Cc1ccc(CN2CCC3(CCC3O)CC2)cc1 (stereo unspecified),20.3%
25,Cc1ocnc1C(=O)NCCNC(=O)c1cccnc1,1.53%

# — ChEMBL document CHEMBL4513160, “CO-ADD screening of MMV (CH) - Small Polar Library”
